This passage reports survival results from PubChem BioAssay AID463173 (ICCB-Longwood Screening Facility, Harvard Medical School, 2010).

Molecules are shown by their SMILES. Among all 52,000 compounds or so, about 4,300 (8.3%) were called active. Rule as the data show it: active = survival mostly below about 52% (no sharp cut-off); inactive = mostly above about 56%. The list comes from a sample in which actives are over-represented; it also holds similar structures and randomly drawn compounds.

The experiment has as its system DeltatarO mutant. As to the kind of experiment: growth inhibition of S. aureus wild type versus tarO mutant, primary screen, teichoic acid synthesis inhibitors, RN4220, OD600 (AID 463173). The conditions noted are these: OD600, 18 h, stronger effect = lower value, screened at 18.75 µg/mL (by protocol).
As to `CCOC(=O)c1cc(S(=O)(=O)N2CCN(c3ccccc3OC)CC2)[nH]n1`, the survival was 122% (inactive).

For `O=c1[nH]c2cc3c(cc2cc1CN(CCO)C(=S)Nc1cccc(Cl)c1)OCO3`, the survival is 69% (inactive).

Regarding `O=C(CSc1ncc(-c2ccccc2)[nH]1)Nc1cccc(C(F)(F)F)c1`, the survival was 12% (active). In the case of `CC(C)CCNC(=O)c1c2c(nc3ccccc13)C(=O)N(C1CCCCC1)C2`, the survival is 101% (inactive). On to `CC(=O)c1ccc(NC(=O)COc2ccccc2-c2nc(C(C)C)no2)cc1`, for which the survival was 55% (active). The result for `CC(C)CS(=O)(=O)c1oc(-c2ccc(F)cc2)nc1S(=O)(=O)c1ccccc1` reads -4% (active); that for `Cc1ccc(Cl)cc1NC(=O)C(=O)NCCc1sc(-c2ccc(F)cc2)nc1C`, 90% (inactive); that for `Cc1nc2sc(C(=O)N(C)Cc3ccccc3)c(NC(=O)c3ccccc3)c2c(C)c1Cl`, 60% (inactive).

Turning to `Cc1cc(C)c2sc(N(Cc3cccnc3)C(=O)CCS(=O)(=O)c3ccccc3)nc2c1`, the survival was 89% (inactive). As to `Cc1cccc(Cn2cccc2CNS(=O)(=O)c2ccccc2F)c1`, the survival was -2% (active). Turning to `COc1cc(OC)c(NC(=O)C2CCCN(c3ncnc4c3nc3n4CCCCC3)C2)cc1Cl` (configuration not stated), the survival is 122% (inactive).

Take `CCOC(=O)CNc1c(-c2ccc(OC)cc2)nc2ccc(Cl)cn12`: the survival was 58% (inactive). In the case of `Cc1cc2ncn(S(=O)(=O)c3ccc(S(N)(=O)=O)cc3)c2cc1C`, the survival was 84% (inactive). Under `CCc1ccc2[nH]cc(S(=O)(=O)c3ccc(C(C)C)cc3)c(=O)c2c1` stands 62% (inactive); under `COc1ccc(-n2nc3c(N4CCCC(C(=O)NCCc5ccccc5C)C4)nnc(C)c3c2C)cc1` (configuration not stated), 70% (inactive); under `COc1ccc(CC(=O)NCc2ccc3c(c2)CCN3C(=O)c2cccc(C)c2)cc1`, -4% (active). `COC(=O)c1ccc(-n2c(/C=C/c3cc(OC)c(OC)c(OC)c3)nc3cc(Cl)ccc3c2=O)cc1`: the survival was 80% (inactive).

As to `COc1ccc(S(=O)(=O)n2nc(C)c(S(=O)(=O)N3CCCCCC3)c2C)cc1C`, the survival was 81% (inactive). For `CC(C)Sc1ncc(Cl)c(C(=O)Nc2nnc(C(C)C)s2)n1`, the survival is 69% (inactive). For `Cc1ccc2c(c1)-c1onc(C(=O)N(C)c3ccc(F)cc3)c1CO2`, the survival was 65% (inactive). With `Cc1cc(C)c2oc(-c3cccc(NC(=O)c4ccc(Br)o4)c3)nc2c1`, the survival is 34% (active). Regarding `CCOC(=O)c1cccc(NC(=O)CCn2c(-c3ccc(F)cc3)cc(C(=O)OCC)c2C)c1`, the survival is 76% (inactive). For `Cc1cc(NS(=O)(=O)c2ccc(NC(=O)COc3ccc(Br)cc3C)cc2)no1`, the survival is 32% (active).

Consider `O=C(CCC1CCCC1)N1CCc2c([nH]c3ccccc23)C1c1ccc(F)cc1` (configuration not stated), for which the survival is 99% (inactive). As to `COc1ccccc1-c1cc(C(F)(F)F)nc(S(=O)(=O)CCCC(=O)Nc2ccc(F)cc2F)n1`, the survival is 67% (inactive).

On to `COc1ccc(Cn2c(C(=O)O)c(CNCCc3cc(OC)ccc3OC)c3ccc(C)cc32)cc1`, for which the survival is 85% (inactive). The result for `CCOc1ccc(S(=O)(=O)n2nc(C)c(S(=O)(=O)N3CCCCCC3)c2C)cc1` reads 115% (inactive); that for `Cc1cc(Cl)ccc1NC(=O)CSc1nc2c(c(=O)[nH]1)CCC2`, 80% (inactive); that for `Cc1cc(N2CCN(C)CC2)nc2ccc(NC(=O)Nc3cccc(Cl)c3)cc12`, 70% (inactive).

With `COc1ccc(Cl)cc1NC(=O)Cn1cc(S(=O)(=O)Cc2cccc(Cl)c2)c2ccccc21`, the survival is 83% (inactive).

For the compound `COc1ccc(NC(=O)c2c(NCc3cccs3)sc3c2CCCCC3)c(OC)c1`, the survival was 69% (inactive). The result for `CCN(Cc1ccc(OC)cc1)c1ccc(-c2nc(-c3ccncc3)no2)cc1[N+](=O)[O-]` reads 41% (active). With `CCOc1ccc(CCNC(c2cccc(Cl)c2)c2nnc(-c3ccccc3)o2)cc1OCC` (configuration not stated), the survival was 95% (inactive).

`CNC(=O)C1CCC(Cn2c(=O)c3sccc3n(CC(=O)Nc3ccc(C)cc3C)c2=O)CC1` (configuration not stated): the survival is 87% (inactive).

Turning to `Cc1ccccc1NC(=O)CN(c1ccc(Cl)cc1Cl)S(=O)(=O)c1ccccc1`, the survival was 44% (inactive). For the compound `COc1ccc(Cn2cc(C(=O)c3ccc(F)cc3)c(=O)c3cc4c(cc32)OCCO4)cc1`, the survival is 66% (inactive). The result for `Cc1ccccc1-c1nc(CS(=O)CC(=O)N2CCN(c3cc(Cl)ccc3C)CC2)c(C)o1` (configuration not stated) reads 30% (active); that for `CCOc1ccc(NC(=O)CCS(=O)(=O)c2cc3c4c(c2)CCN4C(=O)CC3)cc1`, 74% (inactive).

As to `CC(C)Sc1ncc(Cl)c(C(=O)Nc2ccc(S(=O)(=O)N(C)c3ccccc3)cc2)n1`, the survival is 55% (inactive). Consider `COc1ccc(NC(=O)c2c(NCc3ccc(OC)c(OC)c3OC)sc3c2CCC3)c(OC)c1`, for which the survival is 83% (inactive). `COc1ccc(C(=O)NCc2ccc3c(c2)CCN3C(=O)c2ccc(Cl)cc2)c(OC)c1`: the survival was 94% (inactive). In the case of `COc1ccc(NC(=O)C2=C(C)Nc3ncnn3C2c2ccccn2)cc1` (configuration not stated), the survival is 81% (inactive).

As to `O=C(COCc1cc(-c2cccs2)on1)N1CCN(c2ccc(F)cc2)CC1`, the survival was 98% (inactive). `Nc1cccc(C(=O)NC23CC4CC(CC(C4)C2)C3)c1`: the survival is 95% (inactive). Under `CNC(=O)C1CCC(Cn2c(=O)c3sccc3n(CC(=O)NCc3ccc(C)cc3)c2=O)CC1` (configuration not stated) stands 80% (inactive). The result for `Cc1ccn2c(Nc3ccccc3C)c(-c3ccncc3)nc2c1` reads 85% (inactive); that for `Cc1ccc(NS(=O)(=O)c2ccc3[nH]c4c(c3c2)CCCCCC4)cc1Cl`, 72% (inactive); that for `CCOC(=O)c1ccc(NC(=O)C(Cc2ccccc2)NS(=O)(=O)c2ccc(Br)s2)cc1` (configuration not stated), 90% (inactive). For the compound `CC(=O)c1cccc(NC(=O)[C@H](Cc2ccccc2)N2Cc3ccccc3C2=O)c1`, the survival is 67% (inactive). In the case of `Cc1cc(=O)c2c(ccc3ccccc32)[nH]1`, the survival is 91% (inactive). As to `CCOC(=O)CNC(=O)CC(c1cc(OC)c(OC)c(OC)c1)N1Cc2ccccc2C1=O` (configuration not stated), the survival was 47% (active).

Turning to `COc1cccc(N2CCN(C(=O)c3cc4c(=O)oc5ccc(C)cc5c4s3)CC2)c1`, the survival is 89% (inactive).

On to `CCOC(=O)c1c(C)[nH]c(C)c1S(=O)(=O)N1CCC(C(=O)Nc2ccc(C)c(Cl)c2)CC1`, for which the survival is 79% (inactive).

`CCCCN(CC)CCCNC(=O)c1cc2c(=O)[nH]c3ccccc3c2n1C`: the survival was 90% (inactive). Turning to `CCN(CC)c1ncccc1C(=O)NCc1cccs1`, the survival is 81% (inactive).

For the compound `Cc1oc(-c2ccc(Cl)cc2)nc1Cn1c(=O)cc(-c2ccccc2)c2c(C)nn(C)c21`, the survival is 88% (inactive). As to `CCN1C(C(=O)c2ccccc2)=C(OC(=O)COc2ccc(OC)cc2)c2ccccc2S1(=O)=O`, the survival was 60% (inactive). As to `CCOc1ccc(CCNC(=O)c2cn(C)c3ccc(S(=O)(=O)N4CCOCC4)cc3c2=O)cc1OCC`, the survival is 56% (active). The result for `O=C(CSc1nnc2c(n1)[nH]c1ccccc12)Nc1ccccc1` reads 89% (inactive); that for `O=C(CSc1nc(-c2cccc(F)c2)[nH]c1-c1ccccc1)Nc1ccc2c(c1)OCO2`, 32% (active). `CCN(CC)CCn1c(=N)n(CCOc2ccccc2Cl)c2ccccc21`: the survival was 59% (inactive). Turning to `CCNC(=O)c1ccc(CSc2nc3cccnc3n2Cc2ccc(OC)cc2)cc1`, the survival is 0% (active). Take `CCc1ccccc1NC(=O)Cn1c(=O)n(CCCS(=O)(=O)C2CCCCC2)c(=O)c2ccccc21`: the survival was 86% (inactive). In the case of `CC(C)COc1cccc(C(=O)Nc2ccc(-c3nc4ncccc4o3)cc2)c1`, the survival is 65% (inactive). Turning to `O=[N+]([O-])c1cc(-c2nc(-c3ccco3)no2)ccc1NCc1ccccc1`, the survival was 47% (active). For `CS(=O)(=O)c1ncc(Cl)c(C(=O)N2CCN(c3cccc(Cl)c3)CC2)n1`, the survival is 17% (active). Regarding `COc1ccc(OC)c(C2=NS(=O)(=O)N(C)C(C(=O)Nc3ccc(F)cc3F)=C2)c1`, the survival was 72% (inactive). In the case of `Cc1ccccc1CN1c2ccccc2-c2nc(SCC(=O)Nc3cc(F)ccc3F)ncc2S1(=O)=O`, the survival is 89% (inactive). `N#Cc1ccccc1NC(=O)CSc1nnc(N)s1`: the survival is 76% (inactive).

With `Cc1c(CNCc2ccc(Cl)cc2)c(C(=O)O)c(C)n1Cc1ccc(F)cc1`, the survival is 77% (inactive).

Turning to `NCc1nc2cccnc2n1Cc1ccccc1Cl`, the survival was 81% (inactive). With `COc1ccc(NC(=O)c2oc3ccccc3c2NC(=O)C2CCCCC2)c(OC)c1`, the survival was 74% (inactive). As for `CC(C)Oc1ccc(NC(=O)c2cc3ccccc3o2)cc1`, the survival was 40% (active). `COc1ccc(CCNc2ncnc3onc(C)c23)c(OC)c1`: the survival is 100% (inactive). As for `CSc1ccccc1NC(=O)CSc1ncccn1`, the survival is 108% (inactive). Consider `CCc1nn(CCCC(=O)NCc2cc(Br)ccc2OC)c(=O)c2cc3occc3n12`, for which the survival was 46% (active).

Consider `Cc1nn(C(=O)COc2ccccc2)c(C)c1Sc1ccccc1`, for which the survival was 115% (inactive). `COc1ccc(-c2onc(C)c2C)cc1S(=O)(=O)NCC1CCN(Cc2cc(C)ccc2C)CC1`: the survival was 100% (inactive). The result for `CCC(CC)C(=O)N1CCc2cc(OC)c(OC)cc2C1COc1ccc2c(C)cc(=O)oc2c1` (configuration not stated) reads 83% (inactive); that for `CCn1c(C(=O)NCc2ccc(F)cc2)cc2oc3ccccc3c21`, 89% (inactive). For the compound `CC(=O)Nc1ccc(C2=CSC3=NCCN23)cc1`, the survival was 82% (inactive).

`Cc1ccc(NC(=O)CSc2ncnc3c2sc2ccccc23)cc1C`: the survival was 113% (inactive). `Cc1ccccc1NC(=O)CSc1nc2c(c(=O)n(C)c(=O)n2C)n1Cc1ccccc1F`: the survival is 56% (inactive). As for `CCc1cccc(-n2c(C)nc3c(cnn3-c3ccc(C)c(C)c3)c2=O)c1`, the survival is -1% (active).

`CCCOc1ccc(C(=O)Nc2cccc(NC(=O)c3cccc(Cl)c3)c2)cc1`: the survival is 70% (inactive). The result for `Cc1nc2c3cccnc3nn2c(C)c1CCC(=O)NCc1ccccc1` reads 110% (inactive); that for `Cc1ccc(NC(=O)CCS(=O)(=O)c2cccc3nsnc23)c(C)c1`, 61% (inactive). For `CCN(C(=O)c1cc2c(Cl)nc3ccc(C)cc3c2s1)c1cc(OC)ccc1OC`, the survival is 61% (inactive). Turning to `COC(=O)c1cc2occc2n1Cc1cccc(C)c1`, the survival was -6% (active). On to `COc1ccccc1N1CCN(C(=O)c2cnc(N3CCOCC3)c3ccccc23)CC1`, for which the survival is 78% (inactive). On to `O=C(Cn1cc(SCc2c(F)cccc2Cl)c2ccccc21)N1CCCC1`, for which the survival was 74% (inactive). Under `Cc1ccc(-n2ncc(C(=O)NCc3ccccc3)c2C2CCN(C(=O)OC(C)(C)C)CC2)cc1` stands 94% (inactive). Take `COc1ccc(S(=O)(=O)c2cc3cc(OC)ccc3oc2=O)cc1`: the survival was 99% (inactive). Turning to `Cc1ccc(C(=O)Nc2ccc(F)cc2)cc1S(=O)(=O)N1CCCCCC1`, the survival was 69% (inactive). The result for `COC(=O)c1c(NC(=O)CCCOc2ccc(C(C)(C)C)cc2)sc2c1CCC(C)C2` (configuration not stated) reads 28% (active); that for `CCCn1c(CNC(=O)c2ccc(F)cc2)nc2ccccc21`, 76% (inactive).

As to `CCOc1ccc(-n2cc(-c3ccccc3)c3c(N4CCC(C)CC4)ncnc32)cc1`, the survival was 90% (inactive). Turning to `Cn1c(-n2cccc2)c(-c2c(-c3ccc(F)cc3)[nH]c3c2c(=O)[nH]c(=O)n3C)c(=O)[nH]c1=O`, the survival is 55% (inactive). With `CCOc1ccc(CCNc2ncnc3onc(C)c23)cc1OCC`, the survival was 71% (inactive). `COC(=O)c1ccccc1NC(=O)Cn1c(=O)n(-c2ccc(Cl)cc2)c(=O)c2c(C)c(C)sc21`: the survival is 86% (inactive). `COc1ccc(C2=CC(c3ccccc3Cl)n3nc(-c4ccc(C)cc4)nc3N2)cc1` (configuration not stated): the survival was 91% (inactive). Turning to `Cc1cc(C)cc(NS(=O)(=O)c2ccc3[nH]cc(C(=O)N(C)Cc4ccccc4)c(=O)c3c2)c1`, the survival was 102% (inactive).
